Test results reported in PubChem BioAssay (NCI).
This is part of a sample that, as a whole, favours compounds with a hit. Of some 83,000 tested, about 20% had one in any assay.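 For each line, cells grew in 96-well plates with the test compound present at a single concentration for 48 hours.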 A number with no mark means an inactive call. The source made the active and inactive calls. How the source made its calls: active means growth percent below 10; inactive means the rest.

Columns and labels:
Assay in all cases: NCI-60 one-dose screen, 48 h (100 = growth as untreated, 0 = no growth, -100 = all killed)
Conditions in all cases: 10 µM unless noted
NCI-H23 lung = system: NCI-H23 lung
NCI-H226 lung = system: NCI-H226 lung
NCI-H322M lung = system: NCI-H322M lung
HOP-62 NSCLC = system: HOP-62 NSCLC
NCI-H460 lung = system: NCI-H460 lung
HOP-92 NSCLC = system: HOP-92 NSCLC
NCI-H522 lung = system: NCI-H522 lung
A549/ATCC NSCLC = system: A549/ATCC NSCLC
786-0 renal = system: 786-0 renal
COLO 205 colon = system: COLO 205 colon

Row | SMILES | growth (NCI-H23 lung) [%] | growth (NCI-H226 lung) [%] | growth (NCI-H322M lung) | growth (HOP-62 NSCLC) [%] | growth (NCI-H460 lung) [%] | growth (HOP-92 NSCLC) | growth (NCI-H522 lung) | growth (A549/ATCC NSCLC) [%] | growth (786-0 renal) [%] | growth (COLO 205 colon) [%]
1 | O=C1/C(=C/c2ccccn2)NC(=S)N1c1ccccc1Cl | 56.4 | 78.3 | 66.7% | 38.9 | 31.2 | 102% | 58.1% | 51 | 31.8 | 
2 | Cc1ccc2nc(-c3ccc(C(=O)NNC(=S)Nc4ccccc4)cc3)[nH]c2c1 | 91.5 | 92.7 | 99.7% | 95.3 | 94.4 | 99.8% | 95% | 101 | 94.8 | 
3 | CCOC(=O)/C=C1\S/C(=N\Nc2cc(=O)[nH]c3ccccc23)N(c2ccccc2)C1=O | 97.9 | 95.4 | 101% | 92.1 | 107 | 88.8% | 96.7% | 103 | 101 | 
4 | CN(Cc1cc(Br)cc(Br)c1O)Cc1cc(Br)cc(Br)c1O | 36.9 | 52 | 26.4% | 30.9 | 19.1 | 32.3% | 3.36% (active) | 36.8 | 39.9 | 
5 | C=C1C(=O)O[C@H]2[C@H]1CC/C(COC(=O)NCc1ccc(Cn3c(=O)sn(-c4ccc(C#N)cc4)c3=O)cc1)=C\CC[C@@]1(C)O[C@@H]21 | 78.2 | 95.5 | 104% | 92.2 | 104 | 26.1% | -28% (active) | 96.7 | 66.1 | 
6 | COc1cccc(/C=C/C(=O)c2cccc(Nc3nc(Nc4ccccc4)nc(Nc4ccccc4)n3)c2)c1 | 82.2 | 94.2 | 86.6% | 79.2 | 91.9 | 17.7% | 85.6% | 68.5 | 89 | 
7 | CC(C)N1C(=O)/C(=c2\sc3n(c2=O)C2C(NN=3)N(C)C(=O)N2C)c2ccccc21 (configuration not stated) | 74.6 | 83 | 91.6% | 74.7 | 62.2 | 42.9% | 33.9% | 50.8 | 62.7 | 91.1
8 | CCOC(=O)c1c(C)nc2c(c1N)/C(=C/c1ccc(OC)cc1)C(=O)N2Cc1ccccc1 | 59.2 | 86.1 | 74.9% | 58.1 | 41.1 | 45% | 66.3% | 63.4 | 64.4 | 
9 | O=C1/C=C/[C@@H](O)[C@@H]2C[C@@H](O)C[C@H]2/C=C/CCC[C@@H](O)CCO1 | 77.1 | 77.3 | 99.3% | 103 | 110 | 98% | 108% | 89.3 | 61.5 | 
10 | O=C(CC(=O)Nc1cccc(C(=O)O)c1)Nc1cccc(C(=O)O)c1 | 107 | 112 | 105% | 88.3 | 100 | 99.7% | 78% | 85.8 | 98 | 
11 | CC1(C)CC2=C3C=C[C@@H]4[C@@]5(C)CCC(=O)C(C)(C)[C@@H]5CC[C@@]4(C)[C@]3(C)CC[C@@]2(C(=O)O)C[C@H]1O | 23.2 | 25.5 | 26.6% | 30.1 | 18 | -7.2% (active) | 26.4% | 26.3 | 17.2 | 
12 | Cc1cn(-c2cc(NC(=O)c3cncc(C#Cc4c(N)ncc5ccc(F)cc45)c3)cc(C(F)(F)F)c2)cn1 | 25 | 36.2 | 65.7% | 67.3 | 49.2 | -8.98% (active) | 58.1% | 61.3 | 77.1 | 
13 | CCCC(CC)(C(=O)Nc1ccc2nc(C)cc(N)c2c1)C(=O)Nc1ccc2nc(C)cc(N)c2c1 | 94.1 | 97.8 | 108% | 107 | 106 | 117% | 92% | 98.3 | 103 | 
14 | O=C(O)c1cn(C2CC2)c2cc(N3CCN(C(=O)Nc4nc(-c5ccc(Br)cc5)cs4)CC3)c(F)cc2c1=O | 12.4 | 18.9 | 6.95% (active) | 21.8 | 10.4 | -8.59% (active) | 5.78% (active) | 14.3 | 27.3 | 
